Activity calls are given as the source filed them. Rule for the calls: active = hit-call score of the fitted dose curve at least 0.9, where 1 is the maximum; inactive = score below 0.9.
Key:
[1] = ATG_CRE_CIS: Attagene CIS-FACTORIAL HepG2 Assay for human cAMP Responsive Element (CRE) binding protein 3 (AID 2282926); conditions: HepG2 CRE cis-reporter, Attagene multiplexed mRNA; actives raise or lower the signal
Outline: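 Assay format: transient reporter transfection of HepG2, 24 h treatment, total RNA isolation with DNase I step. Reporter abundance read by fluorescence after PCR and capillary separation; DMSO-normalised gain or loss fitting.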

[2] = biological target: CCAAT/enhancer-binding protein beta (Homo sapiens) (UniProt P17676); test: ATG_C_EBP_CIS: Attagene CIS-FACTORIAL HepG2 Assay for human CCAAT/Enhancer Binding Protein (C/EBP) beta (AID 2282927); conditions: HepG2 Attagene cis-factorial transcription factor reporter; actives raise or lower the signal
Outline: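 HepG2 transiently transfected with multiplexed reporter units under cis-regulatory promoters reporting endogenous C/EBPb activity. After 24 h exposure, reporter mRNA assayed by RT-PCR, fluorescent labelling, HpaI digestion and capillary electrophoresis; bidirectional fitting versus DMSO.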

[3] = ATG_AP_1_CIS: Attagene CIS-FACTORIAL HepG2 Assay for human Activator Protein 1 (AP-1) (AID 2282931); conditions: HepG2 Attagene cis-factorial AP-1 reporter mRNA; actives raise or lower the signal
Outline: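 Multiplexed HepG2 reporter assay, 24 h dosing. mRNA induction detected by RT-PCR plus capillary electrophoresis. Activity fitted in both directions against DMSO.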

[4] = ATG_AP_2_CIS: Attagene CIS-FACTORIAL HepG2 Assay for human Activator Protein 2 (AP-2) (AID 2282932); conditions: HepG2 AP-2 cis-reporter, Attagene transcription factor profiling; actives raise or lower the signal
Outline: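 Read-out: fluorescent reporter mRNA via RT-PCR and capillary electrophoresis, 24 h post-dose in transiently transfected HepG2. Endogenous factors drive cis-promoter reporters; gain or loss of signal fitted bidirectionally against DMSO.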

[5] = biological target: Retinoic acid receptor alpha (Homo sapiens) (UniProt P10276); test: ATG_DR5_RAR_CIS: Attagene CIS-FACTORIAL HepG2 Assay for human Retinoic Acid Receptor Alpha (RARE), DR5 submotif (AID 2282934); conditions: HepG2 Attagene cis-factorial RARE DR5 reporter, mRNA; actives raise or lower the signal;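 for AC50: reporter responds to endogenous RAR alpha beta and gamma in HepG2 not RARA alone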
Outline: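 HepG2 cells transiently transfected with multiplexed reporter units; DR5 cis-element drives reporter through endogenous transcription factors. After 24 h dosing, reporter mRNA quantified by RT-PCR, fluorescent labeling, HpaI digestion and capillary electrophoresis; bidirectional fitting versus DMSO.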

[6] = biological target: Transcription factor E2F1 (Homo sapiens) (UniProt Q01094); test: ATG_E2F_CIS: Attagene CIS-FACTORIAL HepG2 Assay for human E2F Transcription Factor 1 (AID 2282935); conditions: HepG2 Attagene cis-reporter, E2F reporter RNA transcripts; actives raise or lower the signal
Outline: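 Transient MRTU transfection of HepG2; 24 h compound exposure; RNA → oligo(dT) RT → PCR → FAM label → HpaI cut → CE fluorescence. Gain/loss of signal fit against DMSO.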

[7] = ATG_E_Box_CIS: Attagene CIS-FACTORIAL HepG2 Assay for human Enhancer Box (E-box) (AID 2282936); conditions: HepG2 E-box cis-reporter transcription, actives raise or lower the signal
Outline: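 Transiently transfected HepG2, endogenous TF-driven reporters, 24 h dosing. Readout: RT-PCR plus capillary electrophoresis of fluorescent reporter fragments. Gain or loss of signal fitted bidirectionally against DMSO baseline.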

[8] = ATG_M_61_CIS: Attagene CIS-FACTORIAL HepG2 Assay for M61 Transcription Factor (Internal Marker) (AID 2282937); conditions: HepG2 Attagene CIS-FACTORIAL M61 internal marker reporter; actives raise or lower the signal
Outline: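 Endogenous transcription factor activity in HepG2 is read through transiently transfected cis-element reporter units. After 24 h dosing, RNA undergoes reverse transcription, PCR and primer extension with 6-FAM before capillary electrophoresis; DMSO-referenced bidirectional fit.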

[9] = ATG_EGR_CIS: Attagene CIS-FACTORIAL HepG2 Assay for human Early Growth Response 1 (EGR1) (AID 2282938); conditions: HepG2 Attagene CIS-FACTORIAL EGR reporter mRNA; actives raise or lower the signal
Outline: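 Activity is taken as induction or loss of reporter mRNA versus DMSO, fitted bidirectionally. Transcripts from cis-regulated reporter units in transiently transfected HepG2 were measured after 24 h by RT-PCR with capillary electrophoresis.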

[10] = ATG_M_19_CIS: Attagene CIS-FACTORIAL HepG2 Assay for M19 Transcription Factor (Internal Marker) (AID 2282939); conditions: HepG2 Attagene CIS-FACTORIAL M19 internal marker reporter; actives raise or lower the signal
Outline: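 HepG2 cells transiently transfected with cis-regulated multiple reporter transcription units were dosed for 24 h; reporter mRNA was quantified by RT-PCR, 6-FAM primer-extension labelling, HpaI digestion and capillary electrophoresis, with bidirectional fitting against DMSO baseline.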

[11] = ATG_ERE_CIS: Attagene CIS-FACTORIAL HepG2 Assay for Estrogen Response Element (ERE) (AID 2282940); conditions: HepG2 ERE cis-reporter, Attagene RNA transcript; actives raise or lower the signal
Outline: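 HepG2 cells transiently transfected with cis-promoter-driven multiplexed reporter transcription units report endogenous TF activity. After 24 h compound exposure, reporter mRNA is quantified by RT-PCR with capillary electrophoresis fluorescence; bidirectional fitting versus DMSO baseline.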

[12] = ATG_Ets_CIS: Attagene CIS-FACTORIAL HepG2 Assay for human Erythroblast Transformation Specific (ETS) (AID 2282941); conditions: HepG2 ETS cis-reporter transcription, actives raise or lower the signal
Outline: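 RT-PCR/capillary electrophoresis fluorescence read-out of reporter mRNA; HepG2 transient multi-reporter transfection; 24 h compound exposure; gain or loss of signal fitted bidirectionally relative to DMSO.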

[13] = biological target: Hepatocyte nuclear factor 3-beta (Homo sapiens) (UniProt Q9Y261); test: ATG_FoxA2_CIS: Attagene CIS-FACTORIAL HepG2 Assay for human Forkhead box A2 (FOXA2) (AID 2282942); conditions: HepG2 cis-reporter transcription factor activity, 24 h; actives raise or lower the signal
Outline: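 Reporter transcript induction is measured by fluorescence after capillary electrophoresis of RT-PCR products from HepG2 cells exposed 24 h. Cis-regulated reporter units report endogenous factor activity; curves fitted both directions against DMSO.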

[14] = ATG_FoxO_CIS: Attagene CIS-FACTORIAL HepG2 Assay for human Forkhead box O (FoxO) (AID 2282943); conditions: HepG2 Attagene cis-reporter, FoxO element, mRNA; actives raise or lower the signal
Outline: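 HepG2 cells transiently transfected with cis-element-driven reporter units report endogenous FoxO activity. After 24 h chemical exposure, reporter mRNA quantified by RT-PCR, fluorescent labeling, HpaI digestion and capillary electrophoresis; bidirectional fit versus DMSO.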

[15] = ATG_GATA_CIS: Attagene CIS-FACTORIAL HepG2 Assay for human GATA Binding Protein (AID 2282944); conditions: HepG2 GATA cis-element reporter, Attagene multiplex mRNA; actives raise or lower the signal
Outline: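 HepG2 cells transiently transfected with multiplexed cis-element reporter units reflecting endogenous transcription factor activity; reporter mRNA measured after 24 h dosing by RT-PCR, 6-FAM labeling, HpaI digestion and capillary electrophoresis. Bidirectional fitting versus DMSO baseline.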

[16] = ATG_GLI_CIS: Attagene CIS-FACTORIAL HepG2 Assay for human Zinc Finger Protein GLI1 (AID 2282945); conditions: HepG2, Attagene cis-factorial reporter mRNA, GLI element; actives raise or lower the signal
Outline: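 Transiently transfected HepG2 cells report endogenous transcription factor activity via cis-element-driven reporter units. After 24 h compound exposure, reporter mRNA was measured by RT-PCR with capillary electrophoresis; bidirectional fitting against DMSO baseline.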

[17] = biological target: Aryl hydrocarbon receptor (Homo sapiens) (UniProt P35869); test: ATG_Ahr_CIS: Attagene CIS-FACTORIAL HepG2 Assay for human Aryl Hydrocarbon Receptor (Ahr) (AID 2282930); conditions: HepG2 AhR cis-factorial reporter transcription; actives raise or lower the signal
Outline: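 HepG2 cells transiently transfected with cis-element-driven multiplexed reporter units; endogenous AhR activity read as reporter mRNA 24 h after dosing, via RT-PCR, 6-FAM labelling, HpaI digestion and capillary electrophoresis. Bidirectional fit relative to DMSO.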

[18] = ATG_BRE_CIS: Attagene CIS-FACTORIAL HepG2 Assay for human Bone Morphogenetic Protein (BMP) Response Element (BRE) (AID 2282933); conditions: HepG2 BMP response element reporter, Attagene transcription factor profiling; actives raise or lower the signal
Outline: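 HepG2 cells transiently transfected with multiplexed cis-element reporter units were dosed with chemical for 24 h. Reporter mRNA was measured by RT-PCR with fluorescent labelling, HpaI digestion and capillary electrophoresis; bidirectional fitting relative to DMSO.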

[19] = ATG_DR4_LXR_CIS: Attagene CIS-FACTORIAL HepG2 Assay for human Liver X Receptor (LXR), DR4 submotif (AID 2282929); conditions: HepG2 Attagene DR4 cis-reporter, mRNA transcription; actives raise or lower the signal
Outline: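 Fluorescence intensity of labelled reporter cDNA fragments, separated by capillary electrophoresis, gives the signal. HepG2 cells bearing cis-regulated reporter constructs were treated 24 h; activity fitted bidirectionally relative to DMSO negative control.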

Measured: AC50

Chain of Aryl hydrocarbon receptor (Homo sapiens) (P35869 whole entry, looked up): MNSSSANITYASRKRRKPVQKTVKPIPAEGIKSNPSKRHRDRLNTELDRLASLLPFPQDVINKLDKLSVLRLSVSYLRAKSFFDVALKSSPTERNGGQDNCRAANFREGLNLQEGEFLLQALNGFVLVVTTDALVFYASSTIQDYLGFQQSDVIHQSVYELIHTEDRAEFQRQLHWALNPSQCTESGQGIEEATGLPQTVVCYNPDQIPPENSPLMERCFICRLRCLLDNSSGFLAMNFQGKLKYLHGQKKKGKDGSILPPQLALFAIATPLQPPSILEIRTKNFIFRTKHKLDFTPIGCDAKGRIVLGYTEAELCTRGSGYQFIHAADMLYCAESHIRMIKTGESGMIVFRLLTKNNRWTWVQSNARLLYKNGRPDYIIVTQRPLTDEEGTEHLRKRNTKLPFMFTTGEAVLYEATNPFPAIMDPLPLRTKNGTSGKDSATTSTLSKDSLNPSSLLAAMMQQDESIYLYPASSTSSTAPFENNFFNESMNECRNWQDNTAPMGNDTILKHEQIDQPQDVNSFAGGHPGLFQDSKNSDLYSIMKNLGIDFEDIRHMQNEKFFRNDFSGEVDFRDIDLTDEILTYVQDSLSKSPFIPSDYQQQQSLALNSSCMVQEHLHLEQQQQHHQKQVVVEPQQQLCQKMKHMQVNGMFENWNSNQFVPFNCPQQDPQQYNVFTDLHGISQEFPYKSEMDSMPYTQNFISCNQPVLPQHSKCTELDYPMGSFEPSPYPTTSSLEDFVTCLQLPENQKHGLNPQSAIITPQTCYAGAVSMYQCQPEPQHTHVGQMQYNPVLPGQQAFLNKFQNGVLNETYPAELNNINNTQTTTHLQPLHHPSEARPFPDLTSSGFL
Chain of Retinoic acid receptor alpha (Homo sapiens) (P10276 whole entry, looked up): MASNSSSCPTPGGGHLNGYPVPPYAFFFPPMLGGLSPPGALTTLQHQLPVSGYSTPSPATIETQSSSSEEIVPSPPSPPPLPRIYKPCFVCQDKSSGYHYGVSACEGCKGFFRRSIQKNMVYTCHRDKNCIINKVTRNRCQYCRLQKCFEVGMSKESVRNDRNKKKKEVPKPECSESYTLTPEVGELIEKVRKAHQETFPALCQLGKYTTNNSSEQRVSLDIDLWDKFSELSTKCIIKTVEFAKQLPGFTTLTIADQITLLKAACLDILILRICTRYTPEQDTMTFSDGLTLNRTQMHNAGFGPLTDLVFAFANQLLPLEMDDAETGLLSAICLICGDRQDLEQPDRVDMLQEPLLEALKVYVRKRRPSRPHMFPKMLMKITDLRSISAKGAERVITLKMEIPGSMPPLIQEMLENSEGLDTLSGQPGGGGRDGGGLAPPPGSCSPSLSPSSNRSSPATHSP
Chain of Hepatocyte nuclear factor 3-beta (Homo sapiens) (Q9Y261 whole entry, looked up): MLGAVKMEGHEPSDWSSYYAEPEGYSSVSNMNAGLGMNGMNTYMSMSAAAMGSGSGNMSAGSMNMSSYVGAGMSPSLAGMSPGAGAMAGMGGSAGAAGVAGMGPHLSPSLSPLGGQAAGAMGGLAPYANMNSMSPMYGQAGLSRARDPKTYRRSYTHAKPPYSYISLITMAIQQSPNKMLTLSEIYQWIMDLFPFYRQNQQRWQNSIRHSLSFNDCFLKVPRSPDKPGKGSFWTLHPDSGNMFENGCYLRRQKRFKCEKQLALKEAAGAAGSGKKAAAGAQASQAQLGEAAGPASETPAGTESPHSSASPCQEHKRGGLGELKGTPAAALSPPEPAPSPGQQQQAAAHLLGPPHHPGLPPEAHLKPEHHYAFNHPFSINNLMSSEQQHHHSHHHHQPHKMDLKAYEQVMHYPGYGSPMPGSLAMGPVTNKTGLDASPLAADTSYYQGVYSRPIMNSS
Chain of Transcription factor E2F1 (Homo sapiens) (Q01094 whole entry, looked up): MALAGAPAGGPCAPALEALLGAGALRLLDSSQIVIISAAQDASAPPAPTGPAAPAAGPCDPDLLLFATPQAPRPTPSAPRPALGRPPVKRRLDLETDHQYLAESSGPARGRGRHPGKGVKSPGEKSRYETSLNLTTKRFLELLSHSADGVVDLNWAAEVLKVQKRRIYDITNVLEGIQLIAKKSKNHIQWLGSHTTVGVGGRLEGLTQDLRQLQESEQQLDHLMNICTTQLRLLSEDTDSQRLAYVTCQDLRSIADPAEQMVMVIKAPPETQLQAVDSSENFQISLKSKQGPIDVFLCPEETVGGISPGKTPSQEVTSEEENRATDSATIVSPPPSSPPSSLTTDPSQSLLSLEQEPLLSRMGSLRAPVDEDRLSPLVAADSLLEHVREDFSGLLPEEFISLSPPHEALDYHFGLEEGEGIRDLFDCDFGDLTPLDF
Chain of CCAAT/enhancer-binding protein beta (Homo sapiens) (P17676 whole entry, looked up): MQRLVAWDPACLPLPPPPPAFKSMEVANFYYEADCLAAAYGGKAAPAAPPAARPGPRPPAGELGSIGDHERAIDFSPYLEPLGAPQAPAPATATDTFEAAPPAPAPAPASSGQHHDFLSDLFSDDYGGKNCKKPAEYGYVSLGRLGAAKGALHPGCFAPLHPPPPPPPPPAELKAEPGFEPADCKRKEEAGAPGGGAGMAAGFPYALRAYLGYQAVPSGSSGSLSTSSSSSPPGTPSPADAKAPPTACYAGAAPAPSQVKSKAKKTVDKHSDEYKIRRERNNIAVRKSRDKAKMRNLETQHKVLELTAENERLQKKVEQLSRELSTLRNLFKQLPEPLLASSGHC

Cc1cc(C2CC2)nc(Nc2ccccc2)n1
active: [1] 18 µM | [3] 32.2 µM | [5] 12.3 µM | [9] 50 µM | [11] 12.8 µM | [13] 33 µM | [14] 50 µM
not listed: [17] | [18] | [19]
inactive: all other assays above

CCOP(=S)(OCC)OC(Cl)C(Cl)(Cl)Cl (stereo unspecified)
active: [1] 25.3 µM | [2] 30.3 µM
not listed: [11] | [18] | [19]
inactive: all other assays above

CSC1=N[C@@](C)(c2ccccc2)C(=O)N1Nc1ccccc1
active: [1] 4.24 µM | [2] 6.21 µM | [17] 50 µM | [3] 3.2 µM | [9] 19.9 µM
not listed: [5] | [11] | [13] | [18] | [19]
inactive: all other assays above

CCOP(=O)(NC(C)C)Oc1ccc(SC)c(C)c1 (stereo unspecified)
active: [5] 14.2 µM
not listed: [11] | [13] | [19]
inactive: all other assays above

CN(C)C(=O)Nc1cccc(C(F)(F)F)c1
not listed: [11] | [18] | [19]
inactive: all other assays above

CCCCOC(=O)[C@@H](C)Oc1ccc(Oc2ccc(C#N)cc2F)cc1
not listed: [5] | [13] | [19]
inactive: all other assays above

CC[C@H](C)[C@H]1O[C@]2(C=C[C@@H]1C)C[C@@H]1C[C@@H](C/C=C(\C)[C@@H](O[C@H]3C[C@H](OC)[C@@H](O[C@H]4C[C@H](OC)[C@@H](NC)[C@H](C)O4)[C@H](C)O3)[C@@H](C)/C=C/C=C3\CO[C@@H]4[C@H](O)C(C)=C[C@@H](C(=O)O1)[C@]34O)O2
not listed: [5] | [13] | [19]
inactive: all other assays above

CC(C)=CC1C(C(=O)OCN2C(=O)C3=C(CCCC3)C2=O)C1(C)C (stereo unspecified)
active: [1] 38.4 µM | [2] 10.9 µM | [19] 73.6 µM | [3] 71.2 µM | [9] 62.1 µM
not listed: [5] | [11] | [18]
inactive: all other assays above

— PubChem BioAssay (EPA / NIEHS)
